TDP1 cell CPT: DT40-hTDP1 cell growth loss with CPT; chicken DT40 Tdp1-/-;hTDP1 cells + 20 nM CPT, ATP luminescence, 48 h; AID 686979; 12% of 420,000 active; Potency, µM (titrated, usually from 46.2 µM), inactives show at the highest dose activity change, negative = growth inhibition, hits mostly inhibitors; further: nearly all actives have a fitted effect of over 55% in size
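Cell growth measured by CellTiter-Glo luminescence after a minimum 48 h, 37 C compound exposure with 20 nM CPT in Tdp1-knockout DT40 cells stably expressing hTDP1, seeded 400/well; qHTS titration format.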
DT40 TDP1 no CPT: qHTS for Inhibitors of human tyrosyl-DNA phosphodiesterase 1 (TDP1): qHTS in cells in absence of CPT. Potency, µM (doses to about 46.2 µM), without a hit: top-dose activity change, negative = growth inhibition, actives largely listed as inhibitors. DT40 Tdp1-/- hTDP1 cells, no CPT, ATP luminescence, 48 h. 15% of 420,000 active; further: nearly all actives have a fitted effect of over 55% in size
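Camptothecin absent (DMSO only). Human TDP1-complemented DT40 knockout cells, 400 cells/well, 37 °C for minimum 48 hr; ATP measured via CellTiter-Glo, 30 min dark incubation, luminescence.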
VP16 counter: counter-screen for ROR gamma inhibitors: Gal4-VP16 reporter; Potency, µM (top dose mostly 53.6 µM), inactives show at the top dose activity, negative = inhibition, actives largely listed as inhibitors; 3.5% of 310,000 active; Drosophila S2 Gal4-VP16 UAS-luciferase, luminescence, 20 h;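 further: Gal4-VP16 expression switched on by copper sulfate through the metallothionein promoter; nearly all actives have a fitted effect of over 50% in size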
TDP1 inh: TDP1 (human) enzyme inhibition; 0.28% of 350,000 active; Q9NUW8; recombinant TDP1, AlphaScreen DNA substrate cleavage; Potency, µM (highest dose often 130 µM), without a hit: at the highest dose activity change, negative = inhibition, actives largely listed as inhibitors; further: nearly all actives have a fitted effect of over 40% in size
Target sequence (Q9NUW8 whole entry, looked up): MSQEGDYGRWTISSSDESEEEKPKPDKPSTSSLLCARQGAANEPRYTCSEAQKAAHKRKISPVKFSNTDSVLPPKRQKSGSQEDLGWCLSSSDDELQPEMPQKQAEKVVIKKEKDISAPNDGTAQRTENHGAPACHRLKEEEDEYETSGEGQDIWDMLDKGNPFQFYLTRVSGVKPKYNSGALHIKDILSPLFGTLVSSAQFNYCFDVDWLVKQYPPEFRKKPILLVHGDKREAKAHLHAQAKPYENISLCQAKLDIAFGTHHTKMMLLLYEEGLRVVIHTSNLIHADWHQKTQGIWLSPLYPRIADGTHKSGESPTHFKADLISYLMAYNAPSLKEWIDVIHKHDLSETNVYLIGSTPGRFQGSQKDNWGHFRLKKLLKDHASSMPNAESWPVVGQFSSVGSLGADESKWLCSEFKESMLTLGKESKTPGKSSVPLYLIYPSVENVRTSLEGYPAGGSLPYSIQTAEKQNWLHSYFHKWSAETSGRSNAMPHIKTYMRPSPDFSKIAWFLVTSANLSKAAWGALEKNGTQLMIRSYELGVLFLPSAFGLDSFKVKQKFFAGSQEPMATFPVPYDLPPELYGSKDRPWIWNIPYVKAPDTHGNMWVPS
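Recombinant human Tdp1 (E. coli-expressed, 1 nM final) preincubated with compounds 15 min at room temperature, then 5'-biotin/3'-phosphotyrosine-FITC DNA substrate (15 nM final) added for 5 min. AlphaScreen beads (10 ug/ml final) added 10 min; cleavage lowers signal.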
RORg inh: ROR gamma (mouse) transcription inhibition. 5.4% of 310,000 active. P51450. Potency, µM (titrated, usually from 53.6 µM), for inactives: at the highest dose activity change, negative = inhibition, usual class: inhibitors. Drosophila S2 Gal4-RORgamma UAS-luciferase reporter, 20 h; further: nearly all actives have a fitted effect of over 60% in size
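Drosophila Schneider cells stably carrying a metallothionein-driven Gal4 DBD–ROR gamma fusion and a UAS-Photinus luciferase reporter were exposed to compound for 1 hr, then induced with copper sulfate (700 uM final) for 20 hr at ambient temperature before luminescence reading.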
* = called active by the depositor; ? = inconclusive; nt = no result given; [ ] = another dose, or the depositor's remark. This is a sample that favours compounds with a hit; in the whole collection about 19% have one here. The call rests on the fitted dose curve; in most records, active means well fitted curve in the direction sought with a large enough effect; inconclusive means small, poorly fitted or top-dose-only effect, or another doubt; inactive means no such curve, though single readings can be large; an effect the other way counts as inactive or inconclusive. On the % scale 0 is the no-effect control and ±100 the full control effect; potency means the concentration at half of the fitted maximal effect.

SMILES	TDP1 cell CPT	DT40 TDP1 no CPT	VP16 counter	TDP1 inh	RORg inh
CC(CNC(=O)Cn1c(-c2cccs2)cc2cc(Cl)ccc21)c1ccccc1 (stereo not drawn)	?	?	nt	-1.2%	nt
Fc1ccccc1NC(=S)NCCc1ccc(Cl)cc1	?	-24.1%	?	0.4%	8.91µM*
CN(CCc1ccccc1)C(=O)c1ccc(NC(=O)Cc2cccc(NC(=O)C3CCN(C(=O)C4CCCC4)CC3)c2)cc1	?	9.2µM*	nt	nt	nt
O=C(Nc1ccc(F)cc1)c1ccc(-n2cnc3cccnc32)cc1	nt	nt	nt	5.6%	nt
O=C(Nc1cccc(C2=NCCN2)c1)Nc1cccc(C2=NCCN2)c1	9.2µM*	7.31µM*	4.9%	4.3%	2.4%[10 µM]
Cc1cccc(C(=O)OC(C)C(=O)Nc2ccc(S(=O)(=O)N3CCCC3)cc2)c1O (stereo not drawn)	?	?	nt	-6.5%[0.505 µM]	nt
CCOC(=O)C1=C(N)c2ccccc2CC1C1CCCC1 (stereo not drawn)	25.9µM*	?	-9.6%	5.6%	-6.1%
COc1ccc(C(=O)NCCc2nnc3ccc(SCC(=O)Nc4ccccc4)nn23)cc1	-20.8%	?	-4.6%	1.4%	-16.6%
COc1ccc(CCC(=O)N2CCN(c3cccc(C)c3C)CC2)cc1	?	?	0.0%	0.0%	-11.4%
O=S(=O)(NCc1cccnc1)c1ccc(Cl)c(Cl)c1Cl	-27.9%	?	-7.8%	4.2%	8.1%
O=C(CS(=O)(=O)c1nc(-c2ccc(Cl)cc2)cn1-c1ccccc1)Nc1ccc(F)cc1F	18.4µM*	?	nt	2.9%	nt
Cc1cccc(NC(=S)N2CCN(S(=O)(=O)c3ccc(F)cc3)CC2)c1	-1.9%	9.2%	-16.1%	-0.3%	12.6µM*
CCCc1cc(=O)oc2c(C)c(O[C@@H]3O[C@H](CO)[C@@H](O)[C@H](O)[C@H]3O)ccc12	?	7.31µM*	1.4%	nt	-10.4%
O=C(NCC(c1cccnc1)N1CCN(c2ccccc2)CC1)c1ccco1 (stereo not drawn)	-5.8%	-3.9%	nt	nt	nt
CC(=O)Oc1ccc(N(C(C)=O)S(=O)(=O)c2ccc3ccccc3c2)cc1	?	20.6µM*	0.8%	nt	?
Cc1ccc2c(c1)c1c3n2CCN(C(=O)c2cccc(C(F)(F)F)c2)C3CCC1 (stereo not drawn)	?	23.1µM*	nt	8.4%	nt
Cc1cc(-c2ccnc(-n3ncc(C(=O)NCC4COCCO4)c3C)n2)c(C)s1 (stereo not drawn)	?	4.11µM*	nt	nt	nt
O=C1C=C(c2ccc3[nH]ccc3c2)C[C@@H](c2ccc(F)cc2)C1	11.6µM*	?	nt	1.2%	nt
Cc1cc(C(=O)NCc2nc(-c3cccc(NC(=O)c4cc(C)oc4C)c3)oc2C)nc(C)n1	-15.0%[9.04 µM]	20.6µM*	nt	nt	nt
COc1ccccc1NC(=O)Cn1c(=O)n(CCC(=O)NCC2CCCO2)c(=O)c2cc(OC)c(OC)cc21 (stereo not drawn)	9.4%	-2.8%	nt	5.9%	nt
CCOC(=O)C1=C[C@@H](C(C)(C)C)N(S(=O)(=O)c2ccc(OC)cc2)[C@H]1c1ccccc1	18.4µM*	?	nt	nt	nt
CCc1ccc(NC(=O)CSc2ccc3nnc(CCNS(=O)(=O)c4ccc(OC)cc4)n3n2)cc1	-19.2%	?	nt	5.1%	nt
CCOc1ccc(CCNC(=O)c2cc3c(-c4ccccc4F)nn(C)c3s2)cc1	-4.8%	?	nt	6.4%	nt
O=C(c1ccco1)N(Cc1cccnc1)c1nc2ccc(F)cc2s1	6.4%	-11.5%	nt	5.2%	nt
CCN1CCSc2ccc(C(=O)NCc3cccc(F)c3)cc21	?	18.4µM*	7.2%	5.9%	32.0%
SMILES	TDP1 cell CPT	DT40 TDP1 no CPT	VP16 counter	TDP1 inh	RORg inh
O=C(c1cc2c(=O)oc3ccccc3c2s1)N1CCOCC1	-5.7%	-0.8%	-0.6%	4.2%	4.7%
Nc1nc(N)c2cc(S(=O)(=O)c3cccc(C(F)(F)F)c3)ccc2n1	3.66µM*	0.92µM*	nt	nt	nt
Cc1cc(OCC(=O)Nc2ccc(CCO)cc2)c2c(C)c(C)c(=O)oc2c1	?	?	-3.6%	0.0%	-4.0%
O=C(Nc1ccc(Nc2ccccc2)cc1)c1cc([N+](=O)[O-])ccc1Cl	?	16.4µM*	?	9.7%	-13.0%
CCCCC(C)(O)C/C=C/[C@H]1[C@H](O)CC(=O)[C@@H]1CCCCCCC(=O)OC (stereo partly drawn)	?	1.5µM*	?	4.3%	-0.5%[10 µM]
COc1cc(C2NC(=S)NC(c3ccccc3)=C2C(C)=O)ccc1O (stereo not drawn)	3.8%	-20.3%	-0.9%	2.7%	-16.6%
CSc1ccc(-c2nc3cnccn3c2Nc2ccc3c(c2)OCO3)cc1	?	?	10.9%	11.6%	3.7%
CC(C)Sc1nnc2n(CCc3ccccc3)c(=O)c3c4c(sc3n12)COC(C)(C)C4	23.1µM*	20.6µM*	nt	nt	nt
Cc1ccc(SCC(=O)NNC(=O)C2CCCCC2)cc1	?	-24.6%	-2.4%	2.1%	-17.7%
Cc1ccc2[nH]c3c(=O)n(CC(=O)N(C)c4cc(Cl)ccc4C)ncc3c2c1	18.4µM*	14.6µM*	nt	-2.1%	nt
C=C(C)CNC(=S)NN=C1c2ccccc2-c2ccccc21	?	?	?	8.9%	3.16µM*
C[N+]12CCCC[C@@H]1CCC(=C(c1cccs1)c1cccs1)C2 (stereo partly drawn)	nt	nt	-1.8%	nt	31.1%
CCN(CC)S(=O)(=O)c1ccc(-c2nnc(SCC(=O)Nc3nc(C)cs3)o2)cc1	?	-21.3%	-28.1%	9.1%	?
COc1ccc(CCNC(=O)c2cc(-c3ccccc3OC)on2)cc1OC	?	20.6µM*	-0.6%	-1.0%	7.5%
Cc1ccc(CNC(=O)c2cccc(Nc3nc4ccccc4n4nnnc34)c2)cc1	20.6µM*	10.3µM*	nt	5.0%	nt
O=C1/C(=C/c2ccccn2)COc2ccccc21	2.06µM*	4.61µM*	-15.5%	6.9%	-25.6%
CC(C)CCNC(=O)CSc1c2c(nc3ccc(Cl)cc13)CCCC2	?	?	nt	4.7%	nt
Cc1ccc(-n2cc[nH]c2=S)cc1C	-1.1%	-12.9%	-91.9%	-2.3%	0.0501µM*
Cc1ccc(Nc2c(-c3ccco3)nc3nc(C)cc(C)n23)cc1	?	?	?	2.3%	23.8%
COc1ccc(-n2nc(C(=O)NCC(=O)Nc3ccccn3)c3ccccc3c2=O)cc1	-29.2%	-25.5%	9.9%	3.9%	-23.1%
Cc1ccccc1S(=O)(=O)N1C[C@H]2CON(C)[C@H]2C[C@H]1c1cccc(-c2ccccc2)c1	?	23.1µM*	nt	nt	nt
CC(=O)C1=C(O)C(=Cc2ccccc2)OC1=O	1.8%	?	nt	nt	nt
Cc1cc(C)c(S(=O)(=O)N2CCCCC2CCNC(=O)C(=O)NCC2CCCO2)c(C)c1 (stereo not drawn)	?	?	nt	5.0%	nt
Cc1nn(CCCC(=O)NC2CCC(C)CC2)c(=O)c2nn(-c3ccccc3)c(C)c12 (stereo not drawn)	?	?	-15.1%	0.8%	-6.9%
O=C(CNC(=O)c1ccco1)NCC(=O)OCc1ccccc1Br	4.3%	-7.0%	-0.4%	-2.2%	44.9%
COC1C=CC=C(C)C(=O)NC2=CC(=O)C(N)=C(CC(C)CC(OC)C(O)C(C)C=C(C)C1OC(N)=O)C2=O (stereo not drawn)	0.164µM*	0.184µM*	nt	nt	nt

From PubChem BioAssay
